About 83,000 compounds went through this panel and 20% of them were active in at least one assay; those are over-represented in the sample as a whole.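 48-hour exposure, single concentration, 96-well plates; percent growth endpoint where 0 means no net growth. Active: below 10.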 A number with no mark means an inactive call. Activity calls are given as the source filed them.
These compounds were tested on TK-10 renal (assay: NCI-60 one-dose screen, 48 h (100 = growth as untreated, 0 = no growth, -100 = all killed)). Conditions: 10 µM unless noted.
Description: Growth inhibition of the TK-10 human tumor cell line is measured as a screen for anti-cancer activity. Cells are grown in 96 well plates and exposed to the test compound for 48 hours. Compounds are tested at a single concentration, which is 10^-5 M for most compounds. The reported endpoint is percent growth (GI% or GIPRCNT), where numbers from 0 - 100% represent growth inhibition, and numbers from -100% - 0 represent cell death. For example, a value of 40 represents 60% growth inhibition. A value of 0 means no net growth occurred over the course of the experiment. A value of -40 indicates 40% of cells at the beginning of the experiment died by the end of the experiment. A value of -100 means all cells are dead at the end of the experiment.
NCI-60 Human Tumor Cell Lines Screen was performed using the standard one-dose NCI protocol, which is described in more detail at https://dtp.cancer.gov/discovery_development/nci-60/default.htm.
Compounds with GIPRCNT values below 10 were considered active. Activity score was based on GIPRCNT using the following formula: […]
Score is 0 for GIPRCNT values of 100 or above, 50 for GIPRCNT values of 0, and 100 for GIPRCNT values of -100.

Structure (SMILES) | growth
O=C(O)c1nn(Cc2ccc(Cl)cc2)c2ccccc12 | 123%
CCOC(=O)/C=C(\C)Nc1ccc(N/C(C)=C/C(=O)OCC)c2c1Oc1ccccc1O2 | 124%
C[C@]12CC[C@@H]3c4ccc(OC(=O)Cc5ccc(N(CCCl)CCCl)cc5)cc4CC[C@H]3[C@@H]1CC[C@@H]2OC(=O)Cc1ccc(N(CCCl)CCCl)cc1 | 120%
Cc1ccc(C[As+](c2ccccc2)(c2ccccc2)c2ccccc2)cc1 | 16.9%
COc1ccc(C(=O)c2ccc([As]=O)cc2)cc1 (stereo not given) | -100% (active)
Cc1cc(CCl)c(C)cc1CCl | 37.3%
N#C[Se]CCCNS(=O)(=O)C1CC2C=CC1C2 (stereo not given) | -66.4% (active)
O=[N+]([O-])c1ccc(/C=C/C=C/c2ccc(S(=O)(=O)F)cc2)c(Cl)c1 | 108%
CCOC(=O)C1(c2ccccc2)CCN(CC(=O)c2ccc(NC(C)=O)cc2)CC1 | 96.4%
COc1ccc(/C=C(/C(=O)N2CCCC2)c2cc(OC)c(OC)c(OC)c2)cc1N | 75.3%
CC(=O)O[C@H]1C[C@H](O[C@H]2[C@@H](O)C[C@H](O[C@H]3[C@@H](O)C[C@H](O[C@H]4CC[C@@]5(C)C(CCC6C5C[C@@H](O)[C@]5(C)[C@@H](C7=CC(=O)OC7)CC[C@]65O)C4)O[C@@H]3C)O[C@@H]2C)O[C@H](C)[C@H]1O[C@@H]1O[C@H](CO)[C@@H](O)[C@H](O)[C@H]1O (stereo not given in full) | -91% (active)
O=[N+]([O-])c1ccc2cnn(CSP(=S)(c3ccccc3)c3ccccc3)c2c1 | 127%
O=[As]c1ccc(C(=O)c2ccc(Oc3ccccc3)cc2)cc1 (stereo not given) | -98.8% (active)
CNC(=O)Oc1ccccc1-c1ccccc1 | 90.5%
CC[C@]12C=CCN3CC[C@@]4(c5ccc(OC)cc5N(C)[C@H]4[C@@](O)(C(=O)OC)[C@@H]1OC(=O)CCCN1CCN(CCCC(=O)O[C@@H]4[C@]5(CC)C=CCN6CC[C@@]7(c8ccc(OC)cc8N(C)[C@H]7[C@@]4(O)C(=O)OC)[C@@H]65)CC1)[C@@H]32 | -87.9% (active)
C[C@]12CCC(=O)CC1CC[C@@H]1C2CC[C@@]2(C)C1CC[C@@H]2OC(=O)CC[Se][Se]CCC(=O)O[C@H]1CCC2[C@@H]3CCC4CC(=O)CC[C@]4(C)C3CC[C@@]21C (stereo not given in full) | 77.4%
CN(C)P1(N(C)C)=NP(N(C)C)(N(C)C)=NP(N(C)C)(N(C)C)=N1 | 95.3%
Cc1ccc2oc(=O)c3c(c2c1)OC(N)=C(C#N)C3c1ccco1 (stereo not given) | 108%
Oc1ccc2c3c1O[C@H]1c4[nH]c5ccccc5c4C[C@@]4(O)C(C2)N(CC2CC2)CC[C@]314 | 95%
CC(=O)N1N=C(c2ccccc2)CC1c1sc(N(CCCl)CCCl)nc1Cl (stereo not given) | 108%

Structure (SMILES) | growth
CCC(C)(C)O | 107%
N#[N+]c1nc2nc(N)[nH]c(=O)c2[nH]1 | 90%
CCOc1cc(/C=N\Nc2nnc(C)n2N)c(C)cc1N(CCCl)CCCl | 31%
Cc1cc(N(CCCl)CCCl)ccc1C=Nc1ccc2ccccc2c1 | 73%
C1CNC2CCCC2C1 (stereo not given) | 103%
CC(C)[C@]12O[C@H]1[C@@H]1O[C@]13[C@]1(O[C@H]1C[C@H]1C4=C(CC[C@@]13C)C(=O)OC4)[C@@H]2OC(=O)OC(C)(C)C | 5.21% (active)
Cc1cccc(N(C)c2cccc3c2C(=O)[Se]C3)c1C | 62.8%
O=CN1N=C(c2ccccc2)CC1c1sc(N(CCCl)CCCl)nc1Cl (stereo not given) | 121%
Nc1ccc(N)c2c1Oc1ccccc1O2 | 131%
NC(=O)SCC(=O)Nc1ccc([As](=O)(O)O)cc1 | 105%
CCCCN(CCCC)CC(O)c1ccccc1 (stereo not given) | 115%
CCCCCCCCCCOc1ccc(C(=O)Oc2ccc(CSP3(=O)OCC4OC(n5ccc(=O)[nH]c5=O)C(F)C4OP(=O)(O)OCC4OC(n5cnc6c(N)ncnc65)C(F)C4O3)cc2)cc1 (stereo not given) | 92%
OC1CCCCC1N1CCC(c2ccccc2)CC1 (stereo not given) | 99%
CC(=O)Nc1ccc(Cc2ccc(NC(C)=O)cc2)cc1 | 106%
O1[As]2O[As]3O[As]1O[As](O2)O3 | 3.92% (active)
CCC(/C=C(C)/C=C/C(=O)c1c(O)c(-c2ccc(O)cc2)c[nH]c1=O)CO (stereo not given) | 130%
CC[C@@H](C)/C=C(C)/C=C/C(=O)c1c(O)c(-c2ccc(O)cc2)cn(O)c1=O | 11.6%
NC(=O)CN1C(=O)C(Cc2ccccc2)N=C(c2cccc(O)c2)c2ccccc21 (stereo not given) | 102% [30 µM]
CCCCCCCCCCCCOc1ccc(C(=O)Oc2ccc(CSP3(=O)OCC4OC(n5cnc6c(N)ncnc65)C(F)C4OP(=O)(O)OCC4OC(n5ccc(=O)[nH]c5=O)C(F)C4O3)cc2)cc1 (stereo not given) | 77.5%
OC1(c2ccc(Cl)cc2Cl)c2ccccc2C2=NCCN21 (stereo not given) | 76.6%
